{"source": "PubChem BioAssay (Tox21)", "note": "Several values for one entry are separate records, joined by “and”; a condition that tells them apart may be missing. Identical values can stand only once. Results filed as inconclusive are left out. A number with no mark means an inactive call. Activity calls are given as the source filed them. Calls follow the shape of the dose curve; as a rule, active = well fitted cell-killing curve with a large enough effect in the repeat runs; inconclusive = weak or mixed curves, or effect the other way; inactive = no such curve, though single readings can be large or run the other way. % is scaled to controls: 0 for no effect and ±100 for the full control effect; potency is read from the fitted curve at half-maximal effect.", "data": [{"experiment": "qHTS assay to identify small molecule antagonists of the glucocorticoid receptor (GR) signaling pathway - cell viability counter screen (AID 720693); also: nearly all actives have a fitted effect of over 55% in size", "conditions": "GR-bla HeLa viability, CellTiter-Glo luminescence, 18 h, with 5 nM dexamethasone present; series mostly up to 58.5 µM; viability change, negative = cytotoxic: at the top concentration", "source_text": "National Center for Advancing Translational Sciences [NCATS]\nNIH Chemical Genomics Center [NCGC]\nU.S. Environmental Protection Agency [EPA]\nNational Institutes of Environmental Health Sciences [NIEHS]\nNational Toxicology Program [NTP]\nU.S. Food and Drug Administration [FDA]\nThe Glucocorticoid receptor (GR) is one of the members of the nuclear receptor family of ligand-dependent transcription factors. GR plays a critical role in carbohydrate, protein and lipid metabolisms and programmed cell death. CellSensor GR-bla HeLa cell line (Invitrogen) contains a beta-lactamase reporter gene under the control of the glucocorticoid response element stably integrated into HeLa cells, a cervical cancer cell line that expresses glucocorticoid receptor. The activation of the reporter gene under culture conditions can be detected by fluorescence intensity. This cell line has been used to screen the Tox21 10K compound library and to identify the compounds that inhibit the GR signaling. The cytotoxicity of the Tox21 compound library against the GR-bla HeLa cell line was tested in parallel by measuring the cell viability using CellTiter-Glo assay in the same wells.\nTox21 Assay Protocol Summary:\nThe GR-bla HeLa cells were dispensed at 1500 cells/5 ul/well in 1536-well black wall/clear bottom plates using a Multidrop Combi (ThermoFisher Scientific, Waltham, MA) dispenser. After the assay plates were incubated at a 37 C/5% CO2 incubator for 4 hours, 23 nL of compounds dissolved in DMSO, positive controls or DMSO only was transferred to the assay plate by a pintool station (Kalypsys, San Diego, CA), followed by addition of 1 uL of dexamethasone (5 nM, final concentration in the well). The plates were incubated at 37 C for 18 hours. After 1 uL of LiveBLAzerTM B/G FRET substrate was added using a Flying Reagent Dispenser (Aurora Discovery, San Diego, CA), the plates were incubated at room temperature (RT) for 2 hours, and fluorescence intensity was measured by an Envision plate reader (PerkinElmer, Shelton, CT). After measurement of bla assay, 3 ul CellTiter-Glo (Promega, Madison, WI) was added to measure the cytotoxicity and the plates were then incubated at RT for 30 min. The luminescence was measured using a ViewLux (Perkin Elmer) plate reader.", "values": [{"molecule": "CCCCNc1c(C(=O)OCC)c(C)nc2c1cnn2CC", "viability change, negative = cytotoxic": "-11.2%"}, {"molecule": "C=C(c1ccc(C(=O)O)cc1)c1cc2c(cc1C)C(C)(C)CCC2(C)C", "Potency": "13.4 µM (active)"}, {"molecule": "Cc1ccc2ccc3cccc4ccc1c2c34", "viability change, negative = cytotoxic": "14.8%"}, {"molecule": "S=P(N1CC1)(N1CC1)N1CC1", "viability change, negative = cytotoxic": "5.12%"}, {"molecule": "O=C1NCN(c2ccccc2)C12CCN(CCCC(c1ccc(F)cc1)c1ccc(F)cc1)CC2", "Potency": "21.3 µM (active)"}, {"molecule": "ClC/C=C\\CCl", "viability change, negative = cytotoxic": "-11.4% [at 78.9 µM]"}, {"molecule": "CCCCCCCCCCCCCCCC", "viability change, negative = cytotoxic": "3.68%"}, {"molecule": "C=CC(=C)CCC=C(C)C", "viability change, negative = cytotoxic": "-2.53%"}, {"molecule": "CCCCC(CC)COC(=O)c1ccc(O)cc1", "note": "(stereo not given)", "Potency": "43.5 µM (active)"}, {"molecule": "C=CCCCCCCC=C", "viability change, negative = cytotoxic": "-0.0496%"}, {"molecule": "CC(C)(c1cc(Br)c(OCCO)c(Br)c1)c1cc(Br)c(OCCO)c(Br)c1", "Potency": "38 µM (active)"}, {"molecule": "O=C1OC(=O)c2cccc3cccc1c23", "viability change, negative = cytotoxic": "15.7% [at 78.9 µM]"}, {"molecule": "CC(=O)Oc1ccc(C2(c3ccc(OC(C)=O)cc3)C(=O)Nc3ccccc32)cc1", "Potency": "inactive"}, {"molecule": "O=Cc1ccc(F)cc1", "viability change, negative = cytotoxic": "2.48%"}, {"molecule": "Brc1ccccc1-c1ccccc1", "viability change, negative = cytotoxic": "14.9%"}, {"molecule": "CNCC[C@H](Oc1cccc2ccccc12)c1cccs1", "viability change, negative = cytotoxic": "-4.19%"}, {"molecule": "[O]=[Zr]", "viability change, negative = cytotoxic": "-8.69%"}, {"molecule": "Nc1ncnc2c1ncn2[C@@H]1O[C@H](COP(=O)(O)O)[C@@H](O)[C@H]1O", "viability change, negative = cytotoxic": "1.04%"}, {"molecule": "CCCCCCCCCCCCCOP(=O)(O)O", "viability change, negative = cytotoxic": "5.22%"}, {"molecule": "Clc1ccc(C(Cn2ccnc2)OCc2c(Cl)cccc2Cl)c(Cl)c1", "note": "(stereo not given)", "viability change, negative = cytotoxic": "-0.0561% [at 27 µM]"}, {"molecule": "O=C(O)c1cccc(Cl)n1", "viability change, negative = cytotoxic": "-8.59%"}, {"molecule": "CCCCCCCC/C=C\\CCCCCCCC(=O)N(C)CC(=O)O", "Potency": "49 µM (active)"}, {"molecule": "COC(=O)CC#N", "viability change, negative = cytotoxic": "19.3% [at 78.9 µM]"}, {"molecule": "C=CC(=O)OCC(O)COc1ccccc1", "note": "(stereo not given)", "Potency": "38.9 µM (active)"}, {"molecule": "Clc1ccccc1CN1CCc2sccc2C1", "viability change, negative = cytotoxic": "1.91%"}, {"molecule": "Oc1ccc(-c2ccc(O)cc2)cc1", "viability change, negative = cytotoxic": "21.7% [at 78.9 µM]"}, {"molecule": "C=C(C)C(=O)OCCC[Si](Cl)(Cl)Cl", "viability change, negative = cytotoxic": "-5.17% [at 78.9 µM]"}, {"molecule": "CC(C)=C1CC[C@@H](C)CC1=O", "viability change, negative = cytotoxic": "-6.25%"}, {"molecule": "CCc1ccc(O)c(C(C)(C)C)c1", "viability change, negative = cytotoxic": "-9.41%"}, {"molecule": "CCCC(CC)CCCCCCCN", "note": "(stereo not given)", "viability change, negative = cytotoxic": "4.13% [at 78.9 µM]"}, {"molecule": "CCCN(CCc1cccs1)[C@H]1CCc2c(O)cccc2C1", "viability change, negative = cytotoxic": "8.09%"}, {"molecule": "N[C@@H](CSSC[C@H](N)C(=O)O)C(=O)O", "viability change, negative = cytotoxic": "3.94%"}, {"molecule": "CC(C)N=C(N)/N=C(\\N)Nc1ccc(Cl)cc1", "viability change, negative = cytotoxic": "-11.6% [at 27 µM]"}, {"molecule": "CCCCCCC(C)OC(=O)COc1nc(F)c(Cl)c(N)c1Cl", "note": "(stereo not given)", "viability change, negative = cytotoxic": "6.27%"}, {"molecule": "COC(=O)CC(C)CCC=C(C)C", "note": "(stereo not given)", "viability change, negative = cytotoxic": "-12.8%"}, {"molecule": "Cc1ccc(N)cc1O", "viability change, negative = cytotoxic": "10.6%"}, {"molecule": "C(=C/c1ccccc1)/c1ccccc1", "viability change, negative = cytotoxic": "-3.18% [at 78.9 µM]"}, {"molecule": "CCCCCCCC/C=C\\CCCCCCCC(=O)OCCOC(=O)CCCCCCC/C=C\\CCCCCCCC", "viability change, negative = cytotoxic": "-1.75% [at 78.9 µM]"}, {"molecule": "CC=O", "Potency": "25.7 µM (active)"}, {"molecule": "CCN=c1cc2oc3cc(NCC)c(C)cc3c(-c3ccccc3C(=O)OCC)c-2cc1C", "Potency": "21.8 µM (active) and 21.9 µM (active)"}]}]}
